A selection: hits, their analogues and other compounds. The true share with any hit is near 6%.
BCR signal inh = inhibitors of chronic active B-cell receptor signaling; actives 0.05% (n = 340,000); Potency, µM (titrated, usually from 46.1 µM), usual class: inhibitors; ABC-DLBCL IkBa-CBG/CBR reporter, luminescence ratio, 4 h; active = well fitted inhibition curve with a large enough effect in the signal ratio, with a control signal flat, not every such curve was filed as active; inconclusive = small, poorly fitted or top-dose-only effect, or effect the other way, or a change in a side signal; the % refers to the signal ratio
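Cell line TMD8 (human ABC DLBCL), stably expressing tet-inducible CBG68-IkBa fusion and CBR; IMDM/0.5% FBS; cpd up to 46 uM; dox induction, 4 h, 37C/5% CO2; dual luminescence; green/red ratio; MG132 control.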
D1 agonist = human D1 receptor agonism; P21728; HEK293 T-REx D1 cells, calcium flux, agonist mode; activation, % at 2 µM; actives 1% (n = 360,000); in the data active = activation above about 30%
Target sequence (P21728 whole entry, looked up): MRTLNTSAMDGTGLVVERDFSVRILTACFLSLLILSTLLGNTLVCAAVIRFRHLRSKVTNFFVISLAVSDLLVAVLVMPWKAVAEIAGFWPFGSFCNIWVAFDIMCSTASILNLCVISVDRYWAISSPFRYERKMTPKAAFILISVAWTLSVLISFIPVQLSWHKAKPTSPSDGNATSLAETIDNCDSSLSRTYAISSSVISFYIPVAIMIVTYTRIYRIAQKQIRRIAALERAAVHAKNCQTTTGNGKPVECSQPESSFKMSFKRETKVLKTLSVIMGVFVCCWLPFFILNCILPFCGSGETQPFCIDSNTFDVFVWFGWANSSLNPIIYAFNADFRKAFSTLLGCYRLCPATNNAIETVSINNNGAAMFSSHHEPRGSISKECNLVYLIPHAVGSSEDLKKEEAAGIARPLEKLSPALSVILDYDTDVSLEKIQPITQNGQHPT
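Inducible HEK293 T-REx D1 cells, force-coupled to calcium signalling, were plated at 4000 cells/well with tetracycline and held overnight at 30 C. After no-wash calcium dye loading, compound-evoked calcium rise over 180 s flagged agonists.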
D1 antag = blocks dopamine activation of the human D1 receptor | HEK293 TREx D1 cells, calcium flux, dopamine EC80; stronger effect = lower value | activity change, negative = inhibition, % at 10 µM | P21728 | AID 504652 | actives 3.2% (n = 360,000); in the data active = activity change below about -30%
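Cells carrying a force-coupled, tetracycline-inducible human D1 receptor report calcium flux. Each well gets a 10 s baseline, compound with 180 s monitoring, then an EC80 dopamine stimulus with a second 180 s kinetic read.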
D1 PAM = potentiators of human D1 dopamine receptor. P21728. HEK293 TREx D1 cells, calcium flux, dopamine EC20 potentiation. potentiation, % at 10 µM. actives 0.036% (n = 360,000). AID 504651; in the data active = potentiation above about 30%
DRD3 agonist = agonists of human D3 dopamine receptor. AID 652048. max activation, %. actives 0.58% (n = 410,000). P35462. D3R DiscoveRx beta-arrestin cells, luminescence, 90 min; in the data active = max activation above about 30%
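Agonist mode: compounds and dopamine controls were applied to plated cells for 90 min at 37 degrees C after an overnight attachment at 1500 cells/well. Luminescent read-out followed 30 - 60 minutes at room temperature with DiscoveRx detection reagent.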
D3 antag = antagonists of human D3 dopamine receptor; AID 652054; D3R cells, DiscoveRx beta-arrestin luminescence, antagonist mode; stronger effect = lower value; actives 2.5% (n = 360,000); max response, negative = inhibition, %; P35462; in the data active = max response below about -50%; inconclusive = no clear call, values can overlap the other calls
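Cells plated overnight at 1500 cells/well, then exposed to library compounds with dopamine controls for 90 minutes at 37 degrees C. DiscoveRx reagent added for 30–60 minutes at room temperature; luminescence read, quantitative HTS format.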
Numbers stand for hits; – = inactive; ? = inconclusive; · = not tested or not shown; ! = not confirmed by another sample.

SMILES	BCR signal inh	D1 agonist	D1 antag	D1 PAM	DRD3 agonist	D3 antag
COc1cc(CSc2nnnn2-c2ccc(C)cc2)cc(OC)c1OC	–	39	–	–	–	–
Cc1c(Cl)cccc1-n1c(SCC(=O)NCc2ccccc2)nc2n[nH]c(C)c2c1=N	–	–	–	–	–	·
COc1ccc(/C=N/Nc2ccccc2C(=O)O)cc1Cn1cc([N+](=O)[O-])cn1	–	–	-32	–	–	–
Cc1cc(OCc2cc(C(=O)NCCN3CCCCC3CO)no2)cc(C)c1Cl (stereo not given)	–	35.4	-44.2	–	–	–
N/C(=N\OC(=O)COc1ccc(Cl)cc1)c1cccnc1	?	–	–	–	–	–
CC(C)(C)Nc1nc(Cl)nc(NC(C)(C)C)n1	–	–	–	–	–	–
Cc1ccc(C(c2nnnn2Cc2cccs2)N2CCN(C(=O)c3ccco3)CC2)cc1 (stereo not given)	–	–	–	–	–	-52
O/N=C/c1ccc2ccccc2n1	–	–	–	–	–	–
CCSc1nnc(N2C(=O)C(O)=C(C(=O)c3ccco3)C2c2cccc(OC)c2)s1 (stereo not given)	–	76.9	–	–	–	–
CC(C)Oc1cccc(C(=O)C2CCCN(Cc3cnc(N4CCCC4)s3)C2)c1 (stereo not given)	?	–	–	–	–	-83
Cc1cccc(CN2CCN(C(c3ccccc3)c3ccc(Cl)cc3)CC2)c1 (stereo not given)	?	–	–	–	–	-107
COc1cc(CN2C[C@@H](CO)O[C@@H](n3cnc4c(NCCCO)ncnc43)C2)cc(OC)c1OC	·	·	·	·	–	–
COc1ccc(C(=O)c2sc3nc(-c4ccccc4)ccc3c2N)cc1	–	157.9	–	–	–	–
FC(F)(F)c1cccc(OCCN2CCN(Cc3ccccc3)CC2)c1	–	–	–	–	–	-82
C=CCc1c(C)nc(C)nc1N/N=C/c1ccccc1O	–	–	–	–	–	-113
Cc1noc(-c2ccc(C(F)(F)F)cc2)c1NC(=O)Nc1ccc(Cl)cc1	–	–	-42	–	–	–
CC(=O)Oc1ccc2ccccc2c1C(NC(=O)C(C)C)c1cccc([N+](=O)[O-])c1 (stereo not given)	?	–	–	–	–	–
O=C(COc1ccc(F)cc1)NCC(c1ccc(Cl)cc1)N1CCCCC1 (stereo not given)	·	–	–	–	–	·
CCCC(=O)NC(c1ccccc1)c1ccc2cccnc2c1O (stereo not given)	?	–	–	–	31	?
O=C(Nc1ccc(N2CCN(C(=O)c3ccco3)CC2)cc1)c1ccc([N+](=O)[O-])cc1Cl	–	–	–	–	–	–
O=C(C1=C[C@@H]2[C@H]3C(=O)N(c4ccccc4)C(=O)[C@H]3[C@@H](C(=O)c3ccc(Cl)cc3)N2C=C1)c1ccccc1	?	–	–	–	·	·
NCCCC[C@H](N)C(=O)O	·	·	·	·	–	·
S=C(Nc1ccc(Cc2ccncc2)cc1)Nc1cccc(Cl)c1	–	–	-32	–	–	–
COc1ccc(N(C(=O)CNC(=O)c2cccs2)C(C(=O)NCC2CCCO2)c2ccccc2)cc1OC (stereo not given)	–	–	-55	–	–	–
COC(=O)c1sccc1NC(=O)c1cc(C)on1	–	–	–	–	–	-53.3
SMILES	BCR signal inh	D1 agonist	D1 antag	D1 PAM	DRD3 agonist	D3 antag
O=C(CSc1nc2c(sc3ccccc32)c(=O)n1CCCN1CCCC1)NCC1CCCO1 (stereo not given)	–	–	–	–	–	-57
CNC(=O)CN(CCN(CCN(CC(=O)[O-])CC(=O)NC)CC(=O)[O-])CC(=O)[O-].O.[Gd+3]	·	·	·	·	–	·
Cc1cccc(C(=O)OCc2cc(=O)n3nc(C4CCCCC4)sc3n2)c1	·	–	–	–	–	·
CC(C(=O)NC1CCCC1)N1CCN(Cc2ccccc2)CC1 (stereo not given)	–	–	–	–	–	–
Clc1ccc(Nc2nc(-c3ccncc3)cs2)cc1	·	·	·	·	–	–
Cc1ccc(NC(=O)c2oc3ccccc3c2NC(=O)C2CCCCC2)cc1	·	–	–	–	–	·
COc1ccccc1-c1cc2nc(-c3ccccc3)cc(N3CCN(C(=O)c4ccco4)CC3)n2n1	·	·	·	·	39	–
O=C(Cc1cccc([N+](=O)[O-])c1)Nc1ccccc1	·	·	·	·	–	–
O=Cc1ccccc1OCCOc1ccc([N+](=O)[O-])cc1	?	–	-30.7	–	–	–
O=C(Nc1ccncc1)C1c2ccccc2Oc2ccccc21	–	43.9	–	–	–	–
COC(=O)CN1C(C)=Nc2ccc(C)cc2C1c1ccccc1 (stereo not given)	?	–	–	–	–	–
COc1ccc(OC2CCN(S(=O)(=O)c3ccc(OC)cc3)CC2)cc1	–	35	-36!	–	–	–
CCC[C@@H]1C[C@@H](C(=O)N[C@@H]([C@H]2O[C@H](SC)[C@H](O)[C@@H](O)[C@H]2O)[C@H](C)Cl)N(C)C1	·	·	·	·	–	·
CCCCN1C(=O)c2[nH]nc(-c3ccccc3O)c2C1c1ccc(C(C)(C)C)cc1 (stereo not given)	·	–	–	–	–	·
Cc1cnc(-c2nc3ccccc3n2C(C(=O)Nc2c(C)cccc2C)C2CC2)cn1 (stereo not given)	·	·	·	·	–	–
Cc1ccc(/C=C/C(=O)c2c(C)nc3ccccn23)cc1	?	–	-71.5	–	–	–
O=C(COC(=O)CSc1ccccc1)NC1CCS(=O)(=O)C1 (stereo not given)	·	·	·	·	–	–
COc1ccccc1CNC(=O)C1(C)CCN1C(=O)Cc1ccc(-c2ccccc2)cc1 (stereo not given)	·	·	·	·	–	–
Fc1ccc(N2CCN(c3ncnc4c3nc3n4CCCC3)CC2)cc1	·	–	–	–	–	·
CCc1cccc(CC)c1NC(=O)c1c(C)oc2ccc(O)c(CN3CCOCC3)c12	·	–	–	–	–	·
Cc1cc(Br)ccc1NC(=O)CN(C)C(=O)C1CSC2(C)CCC(=O)N12 (stereo not given)	–	–	-33	·	–	–
COc1cccc(CNC(=O)c2cccc(NC(=O)C3=C(C)OCCS3)c2)c1	?	–	-40	–	–	–
O=C1COc2ccc(C(=O)COC(=O)Cc3ccccc3F)cc2N1	?	–	–	–	–	–
Cc1nc(C)c(-c2csc(Nc3ccc(Cl)cn3)n2)s1	·	·	·	·	–	–
CCOc1ccc(C(=O)NCC(=O)NCC2CCCCC2)cc1OCC	–	–	-34.5	–	–	–
SMILES	BCR signal inh	D1 agonist	D1 antag	D1 PAM	DRD3 agonist	D3 antag
CCCCN(C)CCCNC(=O)CN1C(=O)COc2ccc(S(=O)(=O)N3CCC(C)CC3)cc21	·	–	–	–	–	·
CCOc1ccccc1NC(=O)c1sc2nc3c(cc2c1N)CN(Cc1ccccc1)CC3	·	54.6	–	–	–	·
COC(=O)c1sccc1S(=O)(=O)N(CC(=O)Nc1cc(C)ccc1C)c1ccc(C)c(C)c1	·	–	–	–	–	·
Cc1onc(-c2ccccc2)c1C(=O)NC(=S)NNC(=O)c1ccccc1O	?	143	–	–	–	–
O=C(CCN1C(=O)c2ccccc2S1(=O)=O)Nc1ccc(Cl)cc1	–	–	-51.8	–	–	–
O=C1NC[C@H](CCCCN2CCN(CCc3ccccc3)C(=O)C2=O)N(CCc2ccccc2)C1=O	·	·	·	·	–	–

Compound activity: PubChem BioAssay, National Center for Advancing Translational Sciences (NCATS)
